The experiment concerns the target Nonstructural protein 3 (Zika virus) (UniProt A0A024AXB9).
[1] abbreviates: PRVABC59, Concentration 50.0 uM, Number of replicates 1.0.
Where [2] appears, read: PRVABC59, Concentration 15.0 uM, Number of replicates 1.0.

Among all 2,700 compounds or so, about 160 (5.9%) showed an effect of 50% or more. The entries come from a sample that favours strong results as a whole.

Nonstructural protein 3 (Zika virus), sequence (A0A024AXB9 as listed by the source): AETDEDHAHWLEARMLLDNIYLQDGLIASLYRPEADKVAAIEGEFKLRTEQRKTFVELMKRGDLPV

The term inhibition denotes the drop in the measured response relative to a control, in per cent. As for `Cc1cc(CO)c2cccc(Cc3ccccc3C(=O)N3CCO[C@@H](CN)C3)c2n1`, the inhibition (PRVABC59, Concentration 99.9 uM, Number of replicates 2.0, Standard deviation 2.9992587541792743 %) was -6.8%.
As for `O=Cc1ccc(N2CCC(C(=O)Nc3cc(Cl)c(F)cc3F)CC2)cc1`, the inhibition under setting [1] was 26.1%.
Consider `COc1ccccc1N1CCN(C(=O)c2cc(Cl)ccc2NS(=O)(=O)c2ccc(Oc3ccccc3Cl)cc2)CC1`, for which the inhibition under setting [2] came out at 8.47%.
In the case of `O=Cc1ccc(N2CCC(C(=O)Nc3ncc(F)cc3Br)CC2)cc1`, the inhibition under setting [1] came to 19.1%.
Regarding `C[C@@H](NC(=O)OCc1ccccc1)C(=O)Nc1cccc(CN)c1`, the inhibition is, setting by setting: (PRVABC59, Concentration 49.5 uM, Number of replicates 2.0, Standard deviation 0.22300909071478295 %) -5.65%; (PRVABC59, Concentration 99.01 uM, Number of replicates 2.0, Standard deviation 0.06482809074333463 %) -3.85%; (PRVABC59, Concentration 198.0 uM, Number of replicates 2.0, Standard deviation 0.9413049329503056 %) -1.69%.
As to `CCOc1ccc(CNC(=O)c2cc(Cl)ccc2NS(=O)(=O)c2ccc(Oc3ccccc3Cl)cc2)cc1`, under setting [2], the inhibition amounted to 30.8%.
`Cc1cc(CO)c2cccc(Cc3ccccc3C(=O)N3CCC(CN)CC3)c2n1`: the inhibition runs as follows: (PRVABC59, Concentration 49.95 uM, Number of replicates 2.0, Standard deviation 5.668177927575499 %) 56.2%; (PRVABC59, Concentration 99.9 uM, Number of replicates 2.0, Standard deviation 1.410491152712613 %) 37.7%.
On to `Cc1cc(CO)c2cccc(Cc3ccccc3C(=O)N3CCC(C(=O)O)CC3)c2n1`, for which the inhibition is -4.89% (PRVABC59, Concentration 49.95 uM, Number of replicates 2.0, Standard deviation 1.0591789629357544 %) and -5.26% (PRVABC59, Concentration 99.9 uM, Number of replicates 2.0, Standard deviation 2.3071221964090083 %).
On to `Cc1cc(CO)c2cccc(Cc3cccc(C(=O)N4CC[C@@H](CO)C4)c3)c2n1`, for which the inhibition reads like this: (PRVABC59, Concentration 49.95 uM, Number of replicates 2.0, Standard deviation 1.594011680945781 %) -6.14%; (PRVABC59, Concentration 99.9 uM, Number of replicates 2.0, Standard deviation 1.5520642713220405 %) 3.44%.
Consider `Cc1cc(CO)c2cccc(Cc3ccccc3C(=O)N3CC[C@@H](O)C3)c2n1`, for which the inhibition is -8.95% (PRVABC59, Concentration 49.95 uM, Number of replicates 2.0, Standard deviation 0.18876460771228748 %) and -7.58% (PRVABC59, Concentration 99.9 uM, Number of replicates 2.0, Standard deviation 1.2164824655212059 %).
Turning to `Cc1cc(CO)c2cccc(Cc3cccc(C(=O)N4CCC(C(=O)O)CC4)c3)c2n1`, the inhibition is, setting by setting: (PRVABC59, Concentration 49.95 uM, Number of replicates 2.0, Standard deviation 0.6921367263576601 %) -3.78%; (PRVABC59, Concentration 99.9 uM, Number of replicates 2.0, Standard deviation 0.04719115192807187 %) -2.12%.
On to `Cc1cc(CO)c2cccc(Cc3cccc(C(=O)N4CCC(CN)CC4)c3)c2n1`, for which the inhibition (PRVABC59, Concentration 49.95 uM, Number of replicates 2.0, Standard deviation 0.3303341859864401 %) was 94.6% and the inhibition (PRVABC59, Concentration 99.9 uM, Number of replicates 2.0, Standard deviation 0.3198467013777773 %) stood at 90.9%.
Consider `O=C(N[C@H]1CC(=O)N(Cc2ccccc2)C1)c1cc(Cl)ccc1NS(=O)(=O)c1ccc(Oc2ccccc2Cl)cc1`, for which the inhibition under setting [2] turned out to be 22%.
In the case of `Cc1cc(CO)c2cccc(Cc3cccc(C(=O)NCc4c(C)noc4C)c3)c2n1`, the inhibition runs as follows: (PRVABC59, Concentration 49.95 uM, Number of replicates 2.0, Standard deviation 0.6344586798768046 %) -2.24%; (PRVABC59, Concentration 99.9 uM, Number of replicates 2.0, Standard deviation 0.2674164432987103 %) 1.65%.
For the molecule `O=C(c1cc(Cl)ccc1NS(=O)(=O)c1ccc(Oc2ccccc2Cl)cc1)N1CCN(C(=O)[C@H]2COc3ccccc3O2)CC1`, the inhibition under setting [2] amounted to 19.2%.
In the case of `Cn1cc(NC(=O)c2ccccc2C(F)(F)F)c(-c2ccccc2CO)n1`, the inhibition runs as follows: (PRVABC59, Concentration 49.5 uM, Number of replicates 2.0, Standard deviation 1.1938974234704913 %) -0.442%; (PRVABC59, Concentration 99.01 uM, Number of replicates 2.0, Standard deviation 1.523480341882225 %) 1.31%; (PRVABC59, Concentration 198.0 uM, Number of replicates 2.0, Standard deviation 2.1372444344514228 %) 2.85%.
Take `Cc1cc(N)c2c(Cl)ccc(Cl)c2n1`: the inhibition (PRVABC59, Concentration 49.95 uM, Number of replicates 2.0, Standard deviation 14.266771188329304 %) is -9.58%.
As for `Cc1cc(Cl)c2cccc(N)c2n1`, the inhibition runs as follows: (PRVABC59, Concentration 49.95 uM, Number of replicates 2.0, Standard deviation 7.781875381379218 %) 5.79%; (PRVABC59, Concentration 99.9 uM, Number of replicates 2.0, Standard deviation 5.7320152302040395 %) 14.4%.
For the molecule `Cc1cc(Cl)c2c(N)ccc(C)c2n1`, the inhibition turned out to be 80.8% (PRVABC59, Concentration 49.95 uM, Number of replicates 2.0, Standard deviation 1.4741281735170297 %) and 83.6% (PRVABC59, Concentration 99.9 uM, Number of replicates 2.0, Standard deviation 0.2024559271573544 %).
For the molecule `O=Cc1ccc(N2CCC(C(=O)NCc3c(F)cc(F)c(F)c3F)CC2)cc1`, where the note is “PRVABC59, Concentration 10.0 uM, Number of replicates 1.0”, the inhibition amounted to 22.5%.
`COc1ccc(CN2CCC(c3c[nH]c4cccnc34)CC2)cc1`: the inhibition is, setting by setting: (PRVABC59, Concentration 49.5 uM, Number of replicates 2.0, Standard deviation 0.21004326604655832 %) 0.598%; (PRVABC59, Concentration 99.01 uM, Number of replicates 2.0, Standard deviation 0.8142417098777236 %) 6.55%; (PRVABC59, Concentration 198.0 uM, Number of replicates 2.0, Standard deviation 1.1254172872302635 %) 14.8%.
For `O=Cc1ccc(N2CCC(C(=O)N(Cc3cnn(-c4ccccc4)c3)C3CC3)CC2)cc1`, the inhibition under setting [1] was 26.1%.
With `COc1cc(NC(=O)C2CCN(c3ccc(C=O)cc3)CC2)cc(OC)c1`, the inhibition under setting [1] is 28%.
With `O=Cc1ccc(N2CCC(C(=O)Nc3cc(Cl)c(F)c(Cl)c3)CC2)cc1`, the inhibition under setting [1] worked out at 20.1%.
In the case of `O=Cc1ccc(N2CCC(C(=O)Nc3c(Cl)cc(Cl)cc3Br)CC2)cc1`, under setting [1], the inhibition is 22.3%.
For `O=Cc1ccc(N2CCC(C(=O)Nc3cc(Cl)c(O)c(Cl)c3)CC2)cc1`, under setting [1], the inhibition is 98.7%.
Regarding `O=Cc1ccc(N2CCC(C(=O)Nc3ccc([N+](=O)[O-])cc3Cl)CC2)cc1`, the inhibition under setting [1] stood at 39.8%.
Take `O=Cc1ccc(N2CCC(C(=O)Nc3cc(Cl)cc([N+](=O)[O-])c3O)CC2)cc1`: under setting [1], the inhibition is 93.4%.
The same measure, in the same setting: with `O=Cc1ccc(N2CCC(C(=O)Nc3cc(Cl)cc(Cl)c3O)CC2)cc1` the figure was 92.4%.
With `O=Cc1ccc(N2CCC(C(=O)Nc3ccc(Cl)c(Cl)c3)CC2)cc1`, under setting [1], the inhibition is 22.8%.
Turning to `O=Cc1ccc(N2CCC(C(=O)Nc3cc(Cl)ccc3Br)CC2)cc1`, the inhibition under setting [1] turned out to be 19.5%.
Take `O=Cc1ccc(N2CCC(C(=O)Nc3ccc(O)cc3[N+](=O)[O-])CC2)cc1`: the inhibition under setting [1] turned out to be 38.4%.

The values above are taken from ChEMBL document CHEMBL5606458, “ASAP - ZIKV NS2B-NS3 protease fluorescence single point” (2024).
